The results in this text go back to the supplement of paper PMC6555819.

What all share (assay): PBM binding z-score (relative to random genomic background probes); higher = stronger binding; sequences stand for … in GC…GCGATTGACAGCGTAGAATGAAGG
Test [1] concerns FXR:RXRa (NR concentration 270 nM, RXRa partner concentration 90 nM). An outline of the steps: (§1)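 Binding z-scores were set against random background probes. The data came from custom Agilent 4×180K protein-binding microarrays carrying double-stranded probes with 34-nt variable regions, incubated 1 h with ligand-free nuclear receptor dimers. Partner-specific antibodies detected binding, and scanned fluorescence was regression-normalized.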

Test [2] deals with LXRa:RXRa (NR concentration 270 nM, RXRa partner concentration 90 nM). Summed up:
as §1

Test [3] has as its system LXRa homodimer (NR concentration 270 nM). Summed up: as §1
For test [4], the system named is LXRb:RXRa (NR concentration 270 nM, RXRa partner concentration 90 nM). An outline of the steps:
as §1

Test [5] relates to LXRb homodimer (NR concentration 270 nM). An outline of the steps: as §1
The subject of test [6] is PPARa:RXRa (NR concentration 270 nM, RXRa partner concentration 90 nM). Summed up:
as §1

Test [7] concerns PPARg:RXRa (NR concentration 180 nM, RXRa partner concentration 90 nM). An outline of the steps: as §1
Test [8] relates to PPARg:RXRa 270nM:90nM, anti-RXR (NR concentration 270 nM, RXRa partner concentration 90 nM). Summed up:
as §1

Test [9] deals with PPARg:RXRa 30nM:10nM, anti-RXR (NR concentration 30 nM, RXRa partner concentration 10 nM). Summed up: as §1
For test [10], the system named is PPARg:RXRa 90nM:30nM, anti-RXR (NR concentration 90 nM, RXRa partner concentration 30 nM). An outline of the steps: as §1
Test [11] deals with PPARg:RXRa DBDmut IVT, anti-RXR (DBD mutation: RXRa K156A/R161A, NR concentration 270 nM, RXRa partner concentration 90 nM). Summed up:
as §1

In test [12] the test system is PPARg:RXRa IVT, anti-PPARg (NR concentration 270 nM, RXRa partner concentration 90 nM). Summed up:
as §1

The test system of test [13] is PPARg DBDmut:RXRa IVT, anti-PPARg (DBD mutation: PPARg1 K132A/R137A, NR concentration 270 nM, RXRa partner concentration 90 nM). Summed up: as §1
Test [14] has as its system PPARg DBDmut IVT, anti-PPARg (DBD mutation: PPARg1 K132A/R137A, NR concentration 270 nM). An outline of the steps: as §1
The test system of test [15] is PPARg homodimer (NR concentration 180 nM). Summed up:
as §1

Test [16] relates to PXR:RXRa (NR concentration 270 nM, RXRa partner concentration 90 nM). An outline of the steps:
as §1

The test system of test [17] is PXR homodimer (NR concentration 270 nM). Summed up:
as §1

For test [18], the system named is RARa:RXR (NR concentration 270 nM, RXRa partner concentration 90 nM). Summed up:
as §1

For test [19], the system named is RARa homodimer (NR concentration 270 nM). Summed up:
as §1

Test [20] concerns RARb:RXRa (NR concentration 270 nM, RXRa partner concentration 90 nM). Summed up:
as §1

In the case of CCTAGCACGCCAGGGTCACTCAAGCATTTCGCTT, the PBM binding z-score is 1.59 in test [1]; 1.52 in [2]; -0.519 in [3]; 1.79 in test [4]; -1.1 in [5]; 2.81 in [6]. In addition, the PBM binding z-score in test [7] was 0.36; in [8], 0.763; in [9], -0.35; in test [10], -0.137; in [11] it was -0.508; in test [12], 0.0216. Further, the PBM binding z-score in [13] was -0.715; in test [14], -1.26; in [15], 0.342; in test [16], 2.48; in [17] it was -0.243; in test [18], 2.55. Moreover, the PBM binding z-score is -0.31 in test [19] and 2.44 in test [20].

With CATACAGGGTCAGCTAGGCTAGAGTAGGGACGGC, the PBM binding z-score was 4.44 in test [1]; 2.68 in test [2]; -0.0896 in [3]; 2.06 in [4]; -0.0361 in test [5]; 4.12 in test [6]. For the same sequence, the PBM binding z-score in test [7] worked out at 3.06; in test [8], 2.93; in test [9] it was 0.539; in test [10], 2.03; in test [11], 1.19; in test [12], 2.32. The PBM binding z-score in test [13] is 0.769; in test [14] it was 0.0787; in test [15], 1.21; in test [16], 1.85; in test [17], -0.333; in test [18], 2.72. Moreover, the PBM binding z-score in test [19] came to 0.409; in test [20], 3.96.

As to AATACAGGGTCATCGTAGGCCAGAGTCCGCACAG, the PBM binding z-score in [1] turned out to be 7.16; in test [2] it was 6.35; in test [3] it was 2.6; in [4], 4.52; in [5], 1.21; in [6], 5.96. The PBM binding z-score was 6.83 in [7]; 5.83 in test [8]; 2.39 in test [9]; 4.51 in test [10]; 2.98 in [11]; 4.32 in test [12]. The PBM binding z-score in [13] was 0.922; in test [14], 0.82; in test [15], 2.39; in [16], 4.96; in [17], 0.483; in test [18] it was 4.93. For the same sequence, the PBM binding z-score in test [19] came to 0.764; in [20] it was 4.45.

As for TCGACTAGGTTAGGGGCATTCAGAATGGCGTCGA, the PBM binding z-score in [1] is 0.141; in test [2], 0.372; in test [3] it was -0.304; in test [4], 0.803; in test [5], -0.322; in test [6], 1.38. Also, the PBM binding z-score in [7] is 1.35; in test [8], 2.49; in test [9] it was 1.74; in test [10], 2.17; in [11], 2.47; in [12], 1.86. Besides, the PBM binding z-score is 0.0313 in test [13]; -0.271 in test [14]; 0.688 in [15]; 0.539 in test [16]; -0.0457 in [17]; 0.602 in test [18]. The PBM binding z-score is -0.239 in [19] and 1.26 in test [20].

For CCTGCTGGGCCATTCAGAGGTCATTGATCATATG, the PBM binding z-score turned out to be 2.79 in [1]; 4.29 in test [2]; 6.46 in [3]; 4.01 in test [4]; 0.198 in [5]; 3.65 in test [6]. The PBM binding z-score in test [7] was found to be 0.755; in test [8], 1.86; in [9] it was 0.0618; in [10] it was 1.15; in test [11] it was 0.632; in test [12], 1.28. Also, the PBM binding z-score in [13] is -1.02; in [14], -0.733; in [15], 1.68; in [16] it was 4.82; in test [17], 2.03; in [18], 4.69. The PBM binding z-score in [19] is -0.506; in [20], 3.23.

In the case of ACAGAGAGGTGATGAAGGTAACTCAGGCTATCAT, the PBM binding z-score in [1] is 0.1; in [2], -0.0398; in test [3], -0.296; in test [4] it was 0.23; in [5] it was 0.0774; in [6], 0.952. Moreover, the PBM binding z-score in [7] worked out at 0.708; in [8], 0.305; in [9], 0.188; in test [10], 0.328; in test [11], 1.04; in test [12], 1.11. Further, the PBM binding z-score was 0.359 in test [13]; -0.0267 in test [14]; 0.505 in test [15]; 0.0565 in test [16]; 0.268 in [17]; 0.393 in test [18]. In addition, the PBM binding z-score in test [19] was 0.478; in [20], 0.825.

As to ATCTCTAGGTAAATATAGTTCAGTGAATGCAAAT, the PBM binding z-score in test [1] is 0.614; in [2], 5.89; in test [3], 1.51; in test [4], 2.5; in test [5], 1.12; in [6], 0.691. Besides, the PBM binding z-score in test [7] stood at 1.16; in test [8], 0.903; in test [9], 1.13; in [10] it was 1.05; in test [11], 1.8; in test [12], 1.91. Moreover, the PBM binding z-score worked out at 1.61 in [13]; 1.65 in [14]; 1.19 in [15]; 1.38 in test [16]; 0.957 in test [17]; 0.923 in test [18]. The PBM binding z-score in test [19] is 1.21; in test [20] it was 0.851.
